The values below come from PubChem BioAssay.

A short description of assay [1]: kinase inhibitors against Plasmodium liver-stage infection, cell-based, known kinase inhibitor set, luminescence, hepatoma host viability (AID 624392).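 Note: infected cells incubated roughly two days before readout.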 As to conditions: Plasmodium liver stage in hepatoma cells, luciferase luminescence, concentration not given here; liver cell % of control: measured here: host liver cell viability; parasite % of control: stronger effect = lower value.

Assay [2] can be described thus: modulators of glucocorticoid suppression of NF-kB, cell-based, luciferase, IL-1B stimulus, dexamethasone (AID 624486).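 For percent of negative control (+Dex): 100% = mean signal of vehicle control wells on the plate.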 The following applies: NF-kB luciferase reporter, IL-1B + dexamethasone, luminescence; percent of negative control (+Dex): actives lie on both sides, concentration not given here; z-score: measured here: IL-1B alone, no Dex. (A reporter such as luciferase makes a cellular process visible.)

Assay [3] concerns the target Cellular tumor antigen p53 (Homo sapiens) (UniProt P04637). Description: kinase inhibitors altering GFP-p53 stability in HPV16-positive cells, imaging, known kinase inhibitor set, EGFP/DsRed ratio (AID 1053116).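 Note: cells exposed to compounds for 24 h at 37 °C before reading.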 As to conditions: stronger effect = higher value; EGFP object count: measured here: GFP-p53 positive objects count.
A short description of assay [4]: IRF3 reporter activation in THP-1 macrophages, cell-based, PMA-stimulated THP-1, luminescence (AID 1053176). The following applies: PMA-differentiated THP-1, IRF3 reporter luminescence; stronger effect = higher value.
The nature of assay [5]: kinase inhibitors altering Pseudomonas killing of worms, whole organism (AID 651566).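 Note: tested at 14 µM; sign flipped so higher z means a lower ratio.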 As to conditions: C. elegans killed by P. aeruginosa, survival ratio.
Assay [6] in a line: activators of macrophage pro-inflammatory response, cell-based, murine, luminescence (AID 652131). As to conditions: murine macrophage pro-inflammatory reporter, stronger effect = higher value.
Assay [7] is described as follows: survival rescue of mitochondrial mutant cells in low glucose, primary screen, MELAS cybrids, Rieske KO mouse fibroblasts, CellTiter-Glo (AID 1508586;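 active = mean z-score across replicates of 1.96 or higher in either the MELAS or the Rieske mutant cell line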;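 note: z relative to plate mean and SD of compound and empty wells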). In general terms: Cellular ATP, detected with luciferase, serves as a proxy for viable cell number.
Where [8] appears, read: MELAS cybrid survival, CellTiter-Glo 48 h, stronger effect = higher value.
Setting [9] is: Rieske KO mouse fibroblast survival, CellTiter-Glo 72 h.

Structures are written as SMILES. Values joined by “and” are separate entries in the source; they are usually repeats but may differ in a detail not shown here. Equal values may be shown once. Active and inactive are the calls of the source. Unless noted, the rule behind the calls is not given here.

Cellular tumor antigen p53 (Homo sapiens), sequence (P04637 whole entry, looked up): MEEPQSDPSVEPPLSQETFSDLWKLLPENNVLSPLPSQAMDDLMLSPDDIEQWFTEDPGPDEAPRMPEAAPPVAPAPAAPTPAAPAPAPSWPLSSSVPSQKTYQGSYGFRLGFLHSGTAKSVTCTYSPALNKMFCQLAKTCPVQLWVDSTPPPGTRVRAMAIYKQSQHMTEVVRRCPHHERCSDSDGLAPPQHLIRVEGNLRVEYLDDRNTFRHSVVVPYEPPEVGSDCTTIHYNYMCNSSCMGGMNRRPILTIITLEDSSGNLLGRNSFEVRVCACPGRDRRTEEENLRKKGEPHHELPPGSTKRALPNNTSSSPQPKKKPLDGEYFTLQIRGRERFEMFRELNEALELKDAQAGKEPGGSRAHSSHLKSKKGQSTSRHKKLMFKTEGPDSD

On to `N#Cc1ccc(C(=O)c2cnn(-c3ccc(F)cc3)c2N)cc1`, for which, in assay [1], the liver cell % of control was determined as 103% and the parasite % of control is 59.8% (inactive). In assay [2], the percent of negative control (+Dex) is 131% (active) and the z-score came out at 1.97. In assay [3], the EGFP object count came to 13 and the EGFP/DsRed ratio was 0.456 (inactive). For the same compound, the fraction signal in assay [4] is 0.0095 (inactive).

For the compound `O=C1NC(=NC(CO)c2ccccc2)SC1=Cc1ccc2ncccc2c1` (stereo unspecified), in assay [1], the liver cell % of control is 113% and 90.5%; the parasite % of control was 71.9% (inactive) and 55.3% (inactive). In assay [2], the percent of negative control (+Dex) was 102% (inactive) and 96% (inactive); the z-score is 0.925 and 0.08. In addition, in assay [3], the EGFP object count was 4 and 5.5; the EGFP/DsRed ratio was 0.088 (inactive) and 0.122 (inactive). For the same compound, in assay [4], the fraction signal is -0.005 (inactive) and 0.0055 (inactive).

Regarding `Cn1c(=O)c(Oc2ccccc2F)cc2cnc(NC3CCOCC3)nc21`, in assay [1], the liver cell % of control is 116% and the parasite % of control is 49.5% (inactive). In assay [2], the percent of negative control (+Dex) is 107% (inactive) and the z-score is 0.09. Besides, in assay [3], the EGFP object count is 7 and the EGFP/DsRed ratio is 0.313 (inactive). Further, the fraction signal in assay [4] is 0.001 (inactive).

`COc1cc(Nc2ncc(-c3ccccc3)o2)cc(OC)c1` returned a liver cell % of control in assay [1] of 105%. The parasite % of control in assay [1] is 156% (inactive). Further, the percent of negative control (+Dex) in assay [2] was 158% (inactive). For the same compound, the z-score is 5.51 in assay [2]; -1.38 (inactive) in assay [5]; 1.77 (inactive) in assay [6]; 0.0476 (inactive) in assay [7] (setting [8]); -0.415 in assay [7] (setting [9]). Moreover, the EGFP object count in assay [3] is 3.5. Also, in assay [3], the EGFP/DsRed ratio was 0.0542 (inactive). Moreover, the fraction signal in assay [4] is 0.0025 (inactive).

As for `CN=C1NC(=O)C(=Cc2ccc3ncccc3c2)S1`, in assay [1], the liver cell % of control stood at 82.2% and the parasite % of control is 65.3% (inactive). In assay [2], the percent of negative control (+Dex) is 98.5% (inactive) and the z-score was -0.23. Further, in assay [3], the EGFP object count was 2 and the EGFP/DsRed ratio was 0.0435 (inactive). For the same compound, the fraction signal in assay [4] is 0.0015 (inactive).

For the compound `CC(=O)NC(Cc1ccc(OP(=O)(O)O)cc1)C(=O)NC1CCC(=O)N2CCCC(C(=O)NCc3ccccc3)N2C1=O` (stereo unspecified), in assay [1], the liver cell % of control turned out to be 105% and the parasite % of control was 55% (inactive). In assay [2], the percent of negative control (+Dex) is 102% (inactive) and the z-score was 0.685. Further, in assay [3], the EGFP object count came to 1.5 and the EGFP/DsRed ratio was 0.0487 (inactive). For the same compound, the fraction signal in assay [4] was -0.0115 (inactive).

Regarding `CC(C)(O)CCc1cccc(C(=O)c2cnn(-c3ccc(F)cc3)c2N)c1`, in assay [1], the liver cell % of control was 105% and the parasite % of control was 56.9% (inactive). In assay [2], the percent of negative control (+Dex) was 110% (inactive) and the z-score is 0.16. Further, in assay [3], the EGFP object count stood at 1.5 and the EGFP/DsRed ratio is 0.0442 (inactive). Further, the fraction signal in assay [4] was 0.0185 (inactive).

As for `Cn1cc(C2=C(c3cn(CCCCC(=N)N)c4ccccc34)C(=O)NC2=O)c2ccccc21`, in assay [1], the liver cell % of control came out at 133% and the parasite % of control was 22.6% (inactive). Also, in assay [2], the percent of negative control (+Dex) was 98% (inactive) and the z-score is 0.29. Also, in assay [3], the EGFP object count turned out to be 10.5 and the EGFP/DsRed ratio is 0.2 (inactive). For the same compound, in assay [4], the fraction signal was 0.0055 (inactive).

`CS(=O)(=O)N1CCC(n2c(=O)c(Oc3ccc(F)cc3F)cc3cnc(NC4CCOCC4)nc32)CC1`: in assay [1], the liver cell % of control is 112% and the parasite % of control is 64.5% (inactive). Besides, in assay [2], the percent of negative control (+Dex) is 95% (inactive) and the z-score was -0.51. Further, in assay [3], the EGFP object count is 2 and the EGFP/DsRed ratio was 0.107 (inactive). Moreover, in assay [4], the fraction signal was 0.0035 (inactive).

In the case of `O=C1NC(=NCCc2ccccc2F)SC1=Cc1ccc2ncccc2c1`, in assay [1], the liver cell % of control worked out at 108% and the parasite % of control is 44.4% (inactive). In assay [2], the percent of negative control (+Dex) is 99% (inactive) and the z-score was determined as 0.18. Besides, in assay [3], the EGFP object count was found to be 12.5 and the EGFP/DsRed ratio was 0.349 (inactive). In addition, in assay [4], the fraction signal was -0.0025 (inactive).

In the case of `COc1cc[nH]c1C=C1C(=O)Nc2ccc([N+](=O)[O-])c(N3CCC(O)C3)c21` (stereo unspecified), in assay [1], the liver cell % of control was determined as 102% and the parasite % of control was 15.7% (inactive). Besides, in assay [2], the percent of negative control (+Dex) was 29.5% (active) and the z-score is -7.83. Moreover, in assay [3], the EGFP object count was determined as 3.5 and the EGFP/DsRed ratio was 0.0609 (inactive). Further, in assay [4], the fraction signal was -0.018 (inactive).

In assay [1], `Oc1[nH]c2ccccc2c1C=Nc1ccc(-n2cncn2)cc1` registered a liver cell % of control of 80.6%. Also, in assay [1], the parasite % of control was 240% (inactive). For the same compound, in assay [2], the percent of negative control (+Dex) was 142% (active). The z-score in assay [2] is 4.13; in assay [5] it was -0.065 (inactive); in assay [6], 3.17 (inactive); in assay [7] (setting [8]), 0.931 (inactive); in assay [7] (setting [9]), -0.448. Moreover, the EGFP object count in assay [3] is 8.5. Besides, in assay [3], the EGFP/DsRed ratio is 0.377 (inactive). Further, the fraction signal in assay [4] is -0.0045 (inactive).

With `O=[N+]([O-])c1ccc2c(c1)C(c1ccccc1Cl)=Nc1cn[nH]c1N2`, in assay [1], the liver cell % of control stood at 101% and the parasite % of control is 21.4% (inactive). In assay [2], the percent of negative control (+Dex) is 109% (inactive) and the z-score was -0.52. For the same compound, in assay [3], the EGFP object count stood at 12 and the EGFP/DsRed ratio is 0.495 (inactive). Moreover, the fraction signal in assay [4] is -0.005 (inactive).

As for `Cc1cc(C)c2c(n1)sc1c(N)ncnc12`, in assay [1], the liver cell % of control stood at 173% and the parasite % of control was 24.3% (inactive). In addition, in assay [2], the percent of negative control (+Dex) is 68.5% (active) and the z-score is -2.76. In assay [3], the EGFP object count was determined as 2.5 and the EGFP/DsRed ratio is 0.0145 (inactive). The fraction signal in assay [4] is 0.0035 (inactive).

Turning to `Cn1c(=O)c(Cc2ccccc2F)cc2cnc(NC3CCOCC3)nc21`, in assay [1], the liver cell % of control came out at 106% and the parasite % of control is 64.6% (inactive). Besides, in assay [2], the percent of negative control (+Dex) was 107% (inactive) and the z-score was 0.55. In assay [3], the EGFP object count is 2.5 and the EGFP/DsRed ratio is 0.0998 (inactive). Moreover, the fraction signal in assay [4] was 0.0035 (inactive).

Regarding `COc1ccc(C2=C(c3cn(C)c4ccccc34)C(=O)NC2=O)cc1`, in assay [1], the liver cell % of control stood at 131% and the parasite % of control is 39.3% (inactive). Also, in assay [2], the percent of negative control (+Dex) is 108% (inactive) and the z-score was -0.1. Further, in assay [3], the EGFP object count stood at 5.5 and the EGFP/DsRed ratio was 0.214 (inactive). The fraction signal in assay [4] was -0.0115 (inactive).

For `Cn1cc(C2=C(c3cccc4ccccc34)C(=O)NC2=O)c2ccccc21`, in assay [1], the liver cell % of control was determined as 108% and the parasite % of control is 33.9% (inactive). Besides, in assay [2], the percent of negative control (+Dex) is 95.5% (inactive) and the z-score is -1.1. Further, in assay [3], the EGFP object count turned out to be 14 and the EGFP/DsRed ratio was 0.386 (inactive). For the same compound, in assay [4], the fraction signal was -0.007 (inactive).

In the case of `O=C1NC(=Nc2ccccc2)SC1=Cc1ccc2ncccc2c1`, in assay [1], the liver cell % of control worked out at 124% and the parasite % of control is 68.1% (inactive). Besides, in assay [2], the percent of negative control (+Dex) was 98% (inactive) and the z-score turned out to be 0.04. Besides, in assay [3], the EGFP object count was 3 and the EGFP/DsRed ratio was 0.0469 (inactive). Besides, the fraction signal in assay [4] is -0.003 (inactive).

With `Cn1cc(C2=C(c3ccccc3)C(=O)NC2=O)c2ccccc21`, in assay [1], the liver cell % of control stood at 104% and the parasite % of control was 41% (inactive). Besides, in assay [2], the percent of negative control (+Dex) was 96% (inactive) and the z-score was -0.33. Also, in assay [3], the EGFP object count turned out to be 9.5 and the EGFP/DsRed ratio was 0.26 (inactive). For the same compound, the fraction signal in assay [4] was -0.001 (inactive).
